Here are results for 58 compounds from PMC4336329 (PLoS ONE, 2015).

Screen size: about 310,000 compounds; about 14,000 (4.5%) showed an effect of 50% or more. Effects have a minus sign here. This excerpt belongs to a sample that is enriched for strong results.
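Note: peak tail current of the secondary pulse compared with the same well before compound.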

The target in this test is human ether-à-go-go-related gene (hERG) potassium channel (human, UniProt Q12809). Kind of test: primary screen, population patch clamp on CHO cells stably expressing hERG; higher = less effect of the substance.
Chain of human ether-à-go-go-related gene (hERG) potassium channel (Q12809 whole entry, looked up): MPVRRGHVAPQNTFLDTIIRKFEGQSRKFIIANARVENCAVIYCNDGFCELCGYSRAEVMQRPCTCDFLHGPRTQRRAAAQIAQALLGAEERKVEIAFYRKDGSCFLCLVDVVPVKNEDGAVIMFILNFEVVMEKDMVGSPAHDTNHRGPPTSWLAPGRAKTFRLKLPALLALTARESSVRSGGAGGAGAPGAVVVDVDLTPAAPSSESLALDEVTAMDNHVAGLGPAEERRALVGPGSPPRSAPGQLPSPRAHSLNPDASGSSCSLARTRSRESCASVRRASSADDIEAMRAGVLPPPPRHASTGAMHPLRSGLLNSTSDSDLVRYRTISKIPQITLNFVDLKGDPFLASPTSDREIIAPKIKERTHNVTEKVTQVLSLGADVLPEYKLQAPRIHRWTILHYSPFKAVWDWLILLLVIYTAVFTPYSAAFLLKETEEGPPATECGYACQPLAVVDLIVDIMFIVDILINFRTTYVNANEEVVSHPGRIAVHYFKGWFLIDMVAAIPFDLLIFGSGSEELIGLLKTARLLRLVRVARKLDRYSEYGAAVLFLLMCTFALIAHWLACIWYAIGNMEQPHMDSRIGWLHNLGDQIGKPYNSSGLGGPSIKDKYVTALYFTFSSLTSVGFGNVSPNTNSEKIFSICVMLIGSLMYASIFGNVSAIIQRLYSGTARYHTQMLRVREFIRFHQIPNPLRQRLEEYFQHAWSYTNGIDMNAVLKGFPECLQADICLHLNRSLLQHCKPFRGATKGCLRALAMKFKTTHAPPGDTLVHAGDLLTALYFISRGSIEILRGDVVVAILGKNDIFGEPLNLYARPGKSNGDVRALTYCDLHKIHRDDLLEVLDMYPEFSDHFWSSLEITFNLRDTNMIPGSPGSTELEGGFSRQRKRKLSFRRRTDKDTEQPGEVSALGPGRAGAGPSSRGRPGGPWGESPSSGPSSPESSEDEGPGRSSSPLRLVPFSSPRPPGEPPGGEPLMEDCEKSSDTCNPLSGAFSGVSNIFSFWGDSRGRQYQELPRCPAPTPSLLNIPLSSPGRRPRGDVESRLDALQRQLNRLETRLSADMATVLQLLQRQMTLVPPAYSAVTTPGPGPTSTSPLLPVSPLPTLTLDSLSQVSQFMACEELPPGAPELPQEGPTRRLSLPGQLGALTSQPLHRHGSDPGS
Turning to `CN(C(=O)C1CCOC1)c1nnc(-c2cnccn2)s1` (stereo not shown), the “hERG current change (%, negative = inhibition) at 10uM” value was determined as 11.1%.
With `O=C(CCOc1ccccc1)Nc1ccnn1C1CCN(Cc2ccc(CO)o2)CC1`, the “hERG current change (%, negative = inhibition) at 10uM” value is reported as 6.52%.
Regarding `COC(=O)c1c(C)oc2cc(Br)c(OCC(=O)C(C)(C)C)cc12`, the “hERG current change (%, negative = inhibition) at 10uM” value was 6.12%.
For `CCOC(=O)c1[nH]c2ccc(Br)cc2c1NC(=O)CCN1CCCC(C)(C)C1`, the “hERG current change (%, negative = inhibition) at 10uM” value is listed as -75.7%.
As to `O=S(=O)(NCc1ccccn1)c1ccc2c(c1)OCCO2`, the “hERG current change (%, negative = inhibition) at 10uM” value is reported as 10.5%.
The same measure for `Cc1nnc(SCc2nnc(-c3ccccc3Br)o2)n1-c1ccccc1`: -14.6%.
For the compound `Cc1csc(=O)n1CC(=O)OCC(=O)c1c(N)n(CC(C)C)c(=O)n(C)c1=O`, the “hERG current change (%, negative = inhibition) at 10uM” value was -10.7%.
On to `CCOC(=O)C(C(=O)OCC)C(C)(C)/C(C)=N\Nc1ccc([N+](=O)[O-])cc1[N+](=O)[O-]`, for which the “hERG current change (%, negative = inhibition) at 10uM” value was determined as -40.8%.
On to `CCCCn1c(N)c(N(CC(C)C)C(=O)C2CC(=O)N(c3ccc(CC)cc3)C2)c(=O)[nH]c1=O` (stereo not shown), for which the “hERG current change (%, negative = inhibition) at 10uM” value is reported as 18.8%.
Then `Clc1ccc(-c2noc(/C=C/c3ccccc3)n2)cc1`, with 18.2%; and `COc1cc(O)c(C(CCN2CCCC(C)C2)c2ccc3c(c2)OCO3)c(OC)c1` (stereo not shown), with -77.5%.
`N#Cc1ccc(CN2CCN(C(=O)Cn3nc(C(N)=O)c4ccccc4c3=O)CC2)cc1`: the “hERG current change (%, negative = inhibition) at 10uM” value is reported as -70%.
Then `O=C(CSc1nc(-c2ccccc2)cs1)Nc1nccs1`, with -8.07%; and `NC(=O)C1CCN(/C=C2\C(=O)NC(=O)N(Cc3ccco3)C2=O)CC1`, with 6.74%.
Take `O=C(COc1ccc(F)cc1)N(Cc1ccc(Cl)cc1)C1CCS(=O)(=O)C1` (stereo not shown): the “hERG current change (%, negative = inhibition) at 10uM” value was -38.7%.
Consider `O=C(CSc1nc(-c2ccccc2)nc2ccc(F)cc12)Nc1cccc(C(=O)O)c1`, for which the “hERG current change (%, negative = inhibition) at 10uM” value is on record as 2.54%.
On to `Fc1ccc(N2CCN(c3nc(-c4ccco4)cc(C(F)(F)F)n3)CC2)cc1`, for which the “hERG current change (%, negative = inhibition) at 10uM” value is on record as 15.2%.
In the case of `CCOC(=O)C1=C(COc2ccc(F)cc2Cl)NC(=O)NC1c1cc(C)ccc1C` (stereo not shown), the “hERG current change (%, negative = inhibition) at 10uM” value was 10.6%.
As for `Cc1cc(C)c(C(=O)N(CCN(C)C)CC2CCCN(Cc3ccccc3F)C2)o1` (stereo not shown), the “hERG current change (%, negative = inhibition) at 10uM” value is on record as 7.61%.
Consider `O=C(Nc1cccc(F)c1)c1cc(S(=O)(=O)NCCC2=CCCCC2)ccc1F`, for which the “hERG current change (%, negative = inhibition) at 10uM” value was 17.4%.
Turning to `CC(C)(C)S(=O)(=O)c1ccc(S(=O)(=O)C(C)(C)C)s1`, the “hERG current change (%, negative = inhibition) at 10uM” value was 22.8%.
Take `CCOC(C(=O)OCCCN(CC)CC)(c1ccccc1)c1ccccc1.Cl`: the “hERG current change (%, negative = inhibition) at 10uM” value is recorded as -11.5%.
For `O=C(CCCN1C(=O)/C(=C/c2ccccc2Cl)SC1=S)NNC(=O)c1ccncc1`, the “hERG current change (%, negative = inhibition) at 10uM” value is given as 2.34%.
Regarding `CN(C)S(=O)(=O)c1ccc(NC(=O)CN2CCc3ccccc32)cc1`, the “hERG current change (%, negative = inhibition) at 10uM” value is recorded as 11.8%.
Then `OC(CNCc1ccccc1)(c1ccccc1)c1ccccc1`, with -9.7%; and `O=C1CC(c2ccccc2)CC(O)=C1C=NC1CCCC1` (stereo not shown), with -5.2%; and `CCCCSc1nnc(CNC(=O)C23CC4CC(CC(C4)C2)C3)n1Cc1ccccc1`, with -29.7%.
Take `O=C(NCC1CCCO1)c1ccc(NC(=O)c2cccc([N+](=O)[O-])c2)cc1` (stereo not shown): the “hERG current change (%, negative = inhibition) at 10uM” value is on record as 3.68%.
In the case of `O=C(NCc1cccnc1)c1cccs1`, the “hERG current change (%, negative = inhibition) at 10uM” value is recorded as 11.7%.
Then `CCOc1ccccc1N(C)C(=O)c1sc2ncn(CC(=O)N3CCCCC3C)c(=O)c2c1C` (stereo not shown), with 6.44%.
For the compound `COC(=O)c1ccccc1NC(=O)c1ccc2c(c1)OCCO2`, the “hERG current change (%, negative = inhibition) at 10uM” value came to 1.86%.
Regarding `O=C(CN1C(=O)NC(c2ccccc2)(c2ccccc2)C1=O)N1CCN(c2ccc(F)cc2)CC1`, the “hERG current change (%, negative = inhibition) at 10uM” value is listed as -68.4%.
On to `CC(C)C(CCNCc1ccccn1)c1ccc(Cl)cc1` (stereo not shown), for which the “hERG current change (%, negative = inhibition) at 10uM” value amounted to -41.6%.
Regarding `O=S(NC1CCCCC1)C12CC3CC(CC(C3)C1)C2` (stereo not shown), the “hERG current change (%, negative = inhibition) at 10uM” value was -12.4%.
For `Cc1noc(C)c1C(=O)OCC(=O)N1CCN(S(=O)(=O)c2ccc3ccccc3c2)CC1`, the “hERG current change (%, negative = inhibition) at 10uM” value is -0.697%.
The same measure for `CN(C)S(=O)(=O)c1ccc2c(c1)C(CC(=O)O)NC2=O` (stereo not shown): 6.72%.
As for `COC(=O)CC1SCCNC1=O` (stereo not shown), the “hERG current change (%, negative = inhibition) at 10uM” value is 9.08%.
Take `CN(Cc1nc2ccccc2c(=O)[nH]1)Cc1cc(=O)oc2ccc3ccccc3c12`: the “hERG current change (%, negative = inhibition) at 10uM” value is on record as -10.1%.
As to `CN(c1ccc(C(=O)N/N=C/c2cccc([N+](=O)[O-])c2)cc1)S(=O)(=O)c1ccccc1`, the “hERG current change (%, negative = inhibition) at 10uM” value is recorded as 1.88%.
Turning to `O=[N+]([O-])c1cccc(/C=N/Nc2ncc(Br)cn2)c1`, the “hERG current change (%, negative = inhibition) at 10uM” value is on record as 19.6%.
As for `O=C(CCOc1ccccc1)Nc1ccnn1C1CCN(CCc2ccccc2)CC1`, the “hERG current change (%, negative = inhibition) at 10uM” value is listed as -65.1%.
As to `COc1ccccc1C(=O)NCc1ccccn1`, the “hERG current change (%, negative = inhibition) at 10uM” value is reported as 18.4%.
Consider `O=C(NCc1ccccc1)C(=O)Nc1cccc(C(=O)O)c1`, for which the “hERG current change (%, negative = inhibition) at 10uM” value is recorded as 4.16%.
For `CC1CCC/C(=C\Nc2ccc(O)cc2)C1=O` (stereo not shown), the “hERG current change (%, negative = inhibition) at 10uM” value is listed as -0.0111%.
In the case of `CCn1ccnc1CN(C)Cc1cn(-c2cc(C)ccc2C)nc1-c1ccccc1`, the “hERG current change (%, negative = inhibition) at 10uM” value was -51.7%.
As to `CCOC(=O)/C=C(\C)Sc1cc(=O)oc2ccccc12`, the “hERG current change (%, negative = inhibition) at 10uM” value is -40.4%.
As for `O=C(/C=C/c1ccccc1)Nc1ccc(CN2CCOCC2)cc1`, the “hERG current change (%, negative = inhibition) at 10uM” value is -62.5%.
With `Cc1cccc(NC(=S)Nc2ccc3cn[nH]c3c2)c1`, the “hERG current change (%, negative = inhibition) at 10uM” value is listed as 1.96%.
On to `COc1ccc(S(=O)(=O)N/N=C(/C)c2ccco2)cc1`, for which the “hERG current change (%, negative = inhibition) at 10uM” value was -6.76%.
With `COc1cc2ccccc2cc1C(=O)Nc1ccccc1N1CCCC1`, the “hERG current change (%, negative = inhibition) at 10uM” value was -4.16%.
In the case of `CC(=O)c1ccc(OCC(=O)N2CCN(S(=O)(=O)c3ccc(C)cc3C)CC2)cc1`, the “hERG current change (%, negative = inhibition) at 10uM” value is on record as -61.6%.
As for `CC1CCCN(CC(O)COc2ccc(Cl)cc2)C1.Cl` (stereo not shown), the “hERG current change (%, negative = inhibition) at 10uM” value is listed as -69.2%.
Regarding `COCCOCC(O)CN1CCN(c2ccc(C)cc2)CC1.O=C(O)C(=O)O` (stereo not shown), the “hERG current change (%, negative = inhibition) at 10uM” value is -11.2%.
On to `COCC(=O)Nc1ccc(C(C)C)cc1`, for which the “hERG current change (%, negative = inhibition) at 10uM” value was found to be -1.68%.
Then `CCCCC(CC)CNC(=O)C1CCCN(S(=O)(=O)c2cnc[nH]2)C1` (stereo not shown), with 3.45%; and `Cc1cc(=O)oc2cc(OCC(=O)Nc3ccccc3C(=O)O)ccc12`, with 11.6%; and `Cc1nc(N2CCN(c3ccccn3)CC2)c2c(C)c(C(=O)Nc3ccc(F)cc3)sc2n1`, with -76.4%.
Consider `Cc1nc(N2CCN(c3ccccn3)CC2)c2c(C)c(C(=O)Nc3ccc(F)cc3Cl)sc2n1`, for which the “hERG current change (%, negative = inhibition) at 10uM” value is -41.6%.
